Source: PubChem BioAssay AID652054 (National Center for Advancing Translational Sciences (NCATS), 2013)
Hit rate of the full screen: of about 360,000 compounds, about 9,100 (2.5%) were called active. Another 4% or so got no clear call; they are omitted. Rule as the data show it: active = max response below about -50%; inconclusive = no clear call, values can overlap the other calls; inactive = above that. Many of the other results were omitted from the sample, so actives are more common in it than they were.
% is scaled to controls: 0 for no effect and ±100 for the full control effect.

Each molecule was assayed against D(3) dopamine receptor (Homo sapiens) (UniProt P35462) (assay: qHTS of D3 Dopamine Receptor Antagonist: qHTS). Conditions: D3R cells, DiscoveRx beta-arrestin luminescence, antagonist mode; hits give low values.
Chain of D(3) dopamine receptor (Homo sapiens) (P35462 whole entry, looked up): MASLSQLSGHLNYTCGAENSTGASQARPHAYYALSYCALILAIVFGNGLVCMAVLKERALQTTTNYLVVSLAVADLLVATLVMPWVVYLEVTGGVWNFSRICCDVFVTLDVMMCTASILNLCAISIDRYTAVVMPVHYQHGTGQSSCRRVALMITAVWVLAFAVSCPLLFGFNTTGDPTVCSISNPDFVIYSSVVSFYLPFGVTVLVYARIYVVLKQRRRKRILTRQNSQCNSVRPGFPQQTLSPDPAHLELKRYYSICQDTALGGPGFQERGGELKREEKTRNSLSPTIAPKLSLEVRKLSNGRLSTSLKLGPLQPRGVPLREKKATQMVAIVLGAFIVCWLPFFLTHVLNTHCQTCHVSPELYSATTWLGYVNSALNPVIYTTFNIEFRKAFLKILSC
Outline: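 Cells plated overnight at 1500 cells/well, then exposed to library compounds with dopamine controls for 90 minutes at 37 degrees C. DiscoveRx reagent added for 30–60 minutes at room temperature; luminescence read, quantitative HTS format.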
For OC[C@@H]1CN(Cc2cccs2)C[C@H](n2cnc3c(Nc4ccccc4)ncnc32)O1, the max response, negative = inhibition was -4.85% (inactive). With Cc1ccc([C@H]2C[C@H](O)[C@@H](n3cc(COC(=O)c4ccccc4)nn3)CN2CC2CCCCC2)cc1 the max response, negative = inhibition was 1.62% (inactive). With CCC(c1nc2ccccc2[nH]1)n1c(=O)c(-c2cccs2)nc2ccccc21 (stereo not drawn) the max response, negative = inhibition was -19.2% (inactive). COc1cccc(/C=C/C(=O)Nc2ccc3c(c2)OCCO3)c1 was tested, and the max response, negative = inhibition was -6.81% (inactive). For Cn1c(CCCOc2ccc(Cl)cc2Cl)n[nH]c1=S, the max response, negative = inhibition was 10.4% (inactive). In the case of CCCNC(=O)C1(C)CCN(C(=O)c2ccccc2OC(F)(F)F)C1 (stereo not drawn), the max response, negative = inhibition is reported as 7.72% (inactive). O=C(NCc1ccc(F)cc1)c1cc(C2CCCCN2C(=O)C2CCCCC2)on1 (stereo not drawn) was tested, and the max response, negative = inhibition was 2.42% (inactive). Oc1c(CN2CCN(c3ccc(F)cc3)CC2)cc(Cl)c2cccnc12 was tested, and the max response, negative = inhibition was -59.7% (active). O=C(NC(c1ccc(-c2ccccc2)cc1)c1cnccn1)C1CCN(CCOc2ccc(Cl)cc2Cl)CC1 (stereo not drawn) was tested, and the max response, negative = inhibition was -24.7% (inactive). In the case of CCOC(=O)[C@]12CCCC=C1N(Cc1ccc3c(c1)OCO3)C(=O)[C@H](CC(=O)NCc1cccs1)C2, the max response, negative = inhibition is reported as -6.39% (inactive). In the case of CCCOc1ccc(C2C(C(=O)c3ccc(C)o3)=C(O)C(=O)N2CCCn2ccnc2)cc1 (stereo not drawn), the max response, negative = inhibition is reported as -63.3% (active). With CN(C)CCOc1ccc(Cl)cc1C(C)(C)C the max response, negative = inhibition was -51.2% (active). For CCOC(=O)CNC(=O)CSc1nnc(-c2cccc(OC)c2)n1CC, the max response, negative = inhibition was 0% (inactive). In the case of CCCS(=O)(=O)NC(=O)C1(C)CCCN(C(=O)c2ccnc(Cl)c2)C1 (stereo not drawn), the max response, negative = inhibition is reported as -5.74% (inactive). C=CCn1nc(C(=O)OCC)cc1-c1sc(NC(=O)c2ccccc2)nc1C was tested, and the max response, negative = inhibition was 26.8% (inactive). In the case of CC(=O)C[C@@H]1OC[C@H](C)N1S(=O)(=O)c1ccc(C)cc1, the max response, negative = inhibition is reported as 1.58% (inactive). For COc1cc(CNc2ncnc3c2ncn3[C@H]2CN(Cc3cccs3)C[C@@H](CO)O2)cc(OC)c1OC, the max response, negative = inhibition was 13% (inactive). CCc1cccc(CC)c1N1C(=O)CC(Sc2ccccc2N)C1=O (stereo not drawn) was tested, and the max response, negative = inhibition was -0.919% (inactive). For CC1(C)OC(=O)C2=C(C[C@@H](C3CC3)O[C@H]2c2ccc(Cl)cc2)O1, the max response, negative = inhibition was 49.4% (inactive). For CCN(CC(=O)Nc1ccc(NC(C)=O)cc1)C(=O)C1CC(=O)N(c2ccc3c(c2)OCCO3)C1 (stereo not drawn), the max response, negative = inhibition was 19% (inactive). With CCOc1ccc(CCN2C(=S)N([C@@H](CC(C)C)CN3CCC[C@@H]3CN3C(=S)NC[C@@H]3Cc3ccc(O)cc3)C[C@@H]2Cc2ccc(O)cc2)cc1 the max response, negative = inhibition was 1.51% (inactive). COC(=O)c1ccc2nc(-c3ccc(F)cc3)c(Cc3ccc(C)cc3)n2c1 was tested, and the max response, negative = inhibition was 19.7% (inactive). For Cc1ccc(NC(=O)CN2CCc3ccccc3C2)cc1, the max response, negative = inhibition was -84.2% (active). In the case of C[C@@H]1CN([C@@H](C)CO)C(=O)CCCn2nncc2CO[C@@H]1CN(C)S(=O)(=O)c1ccc(-c2ccccc2)cc1, the max response, negative = inhibition is reported as -4.97% (inactive). Cc1ccc(S(=O)(=O)C(C#N)c2nc3ccccc3nc2N2CCCC2)cc1C (stereo not drawn) was tested, and the max response, negative = inhibition was 17.6% (inactive). With COc1ccc(NC(=O)CCCC2CCCCC2)c(OC)c1 the max response, negative = inhibition was 11.6% (inactive). In the case of CN(CC(=O)Nc1ccc(Cl)cc1)CC(=O)Nc1cccc2ccccc12, the max response, negative = inhibition is reported as -3.81% (inactive). For CCOCC(=O)Nc1ncc(S(=O)(=O)c2ccc([N+](=O)[O-])cc2)s1, the max response, negative = inhibition was 8.75% (inactive). CN1CCN(CCC(=O)N/N=C/C=C2\N(C)c3ccccc3C2(C)C)CC1 was tested, and the max response, negative = inhibition was -23.3% (inactive). For Cn1cc(Cl)c(C(=O)NNC(=S)Nc2cccc(Cl)c2)n1, the max response, negative = inhibition was -24.3% (inactive). For CCCCC[C@H](C)N1C[C@@H](COCc2ccccc2)Oc2cc(N3CC[C@@H](N(C)C)C3)ccc2S1(=O)=O, the max response, negative = inhibition was 18.9% (inactive). With Cc1ccc(Cc2cnc(N)s2)o1 the max response, negative = inhibition was -53.2% (active). In the case of CCCc1c(-c2ccccc2F)ncn1Cc1ccccc1OC, the max response, negative = inhibition is reported as 2.92% (inactive). CCCN1CC=C2C(C#N)=C(N)C(C#N)(C#N)C(c3cc(OC)ccc3OC)C2C1 (stereo not drawn) was tested, and the max response, negative = inhibition was -67.2% (active). For CCOC(=O)C1CCCN(C(=O)c2ccc(N(C)C)cc2)CC1 (stereo not drawn), the max response, negative = inhibition was 22.6% (inactive). In the case of CCCNC(=O)c1cc(C2CCCCN2C(=O)OC)on1 (stereo not drawn), the max response, negative = inhibition is reported as 0% (inactive). For Cc1n[nH]c(=S)n1/N=C/c1ccc(Br)o1, the max response, negative = inhibition was -55% (active). COc1ccc(CCCNC(=O)C2Cc3c(-c4cccc(C(N)=O)c4)ccnc3O2)cc1 (stereo not drawn) was tested, and the max response, negative = inhibition was 2.06% (inactive). For COc1ccc(N2CCN(Cc3nnc(-c4ccccc4)o3)CC2)cc1, the max response, negative = inhibition was 11.3% (inactive). With CC(OC(=O)c1cccc(S(=O)(=O)N2CCOCC2)c1)C(=O)NCC1CCCCC1 (stereo not drawn) the max response, negative = inhibition was -12.6% (inactive). Cc1cccc(OCC(=O)Nc2ccc(NC(=O)c3ccco3)c(C)c2)c1 was tested, and the max response, negative = inhibition was -6.83% (inactive). For COc1c(O)ccc2c1CN1CCc3cc4c(cc3C1C2)OCO4 (stereo not drawn), the max response, negative = inhibition was -123% (active). In the case of CNc1cc(-c2c(OC)cccc2OC)ncn1, the max response, negative = inhibition is reported as -17.3% (inactive). For O=C(CSc1nnc2scc(-c3ccc(F)cc3)n12)NCc1ccco1, the max response, negative = inhibition was 5.75% (inactive). With Cc1cc(Br)cn2c(Cc3ccccc3C(F)(F)F)c(-c3ccc(Cl)cc3)nc12 the max response, negative = inhibition was 3.99% (inactive). With CN1CCN(S(=O)(=O)c2ccc(N3CCN(c4ccccc4O)CC3)c([N+](=O)[O-])c2)CC1 the max response, negative = inhibition was -19.5% (inactive). For COc1ccc(NC(=O)COC(=O)C2COc3ccccc3O2)cc1 (stereo not drawn), the max response, negative = inhibition was -20.1% (inactive). In the case of Cc1cccc(S(=O)(=O)N(C)C[C@H]2OCc3cnnn3CCCC(=O)N([C@@H](C)CO)C[C@H]2C)c1, the max response, negative = inhibition is reported as 19.6% (inactive). For CC(Nc1nc(N2CCOCC2)nc2ccccc12)c1ccccc1 (stereo not drawn), the max response, negative = inhibition was -1.04% (inactive). In the case of CCOc1ccc(CNC(=O)CCC(=O)N2CCSc3ccccc32)cc1, the max response, negative = inhibition is reported as 10.8% (inactive). In the case of CC1CCCN(CC(O)COCc2ccccc2)C1 (stereo not drawn), the max response, negative = inhibition is reported as -0.0789% (inactive). With CCN1CCN(c2ccc([N+](=O)[O-])cc2C(=O)c2ccc(Cl)cc2)CC1 the max response, negative = inhibition was -55.6% (active). C/C(=N\NC(=O)c1ccc(C)cc1)C1C(=O)c2ccccc2C1=O was tested, and the max response, negative = inhibition was -89.4% (active). In the case of COC(=O)C1=CN(c2c(C)cc(C)cc2C)C(N)=C(C#N)C1c1cccc(F)c1 (stereo not drawn), the max response, negative = inhibition is reported as 2.73% (inactive). In the case of O=C(NCCc1c[nH]c2ccccc12)C1CCN(Cc2ccc(Br)cc2)CC1, the max response, negative = inhibition is reported as -82.8% (active). Cc1ccc(-c2ccc(CN3C(C(C)C)C(=O)N(Cc4cn(CCC5OCCO5)nn4)CCS3(=O)=O)cc2)cc1 (stereo not drawn) was tested, and the max response, negative = inhibition was 5.58% (inactive). For NCCCCC(C(=O)O)N(C(=O)OCc1ccccc1)C(=O)OCc1ccccc1 (stereo not drawn), the max response, negative = inhibition was -55.1% (active). For c1ccc(-c2nccc(-c3ccc(-n4cnc5ccccc54)cc3)n2)nc1, the max response, negative = inhibition was -53.4% (active). Cc1c(C(=O)Nc2ccccc2Cl)oc2ccc(S(=O)(=O)N3CCC4(CC3)OCCO4)cc12 was tested, and the max response, negative = inhibition was 22.3% (inactive). For CC(C)Nc1nc(NCCOc2ccccc2Cl)c2sccc2n1, the max response, negative = inhibition was 0% (inactive). With CCOC(=O)C1(C)CCCN(C(=O)c2cccc(Cl)c2)C1 (stereo not drawn) the max response, negative = inhibition was -16.8% (inactive). In the case of COc1cc(C(=O)NC2CCN(Cc3ccccc3)CC2)cc(Cl)c1OC(C)C, the max response, negative = inhibition is reported as -71.6% (active). CCCCC/C=C/C1=CC(=O)C[C@H](c2ccc(Cl)cc2)C1 was tested, and the max response, negative = inhibition was 8.93% (inactive). For CCCNC(=O)C1CC(=O)N(c2ccc(OCc3ccccc3)cc2)C1 (stereo not drawn), the max response, negative = inhibition was 0% (inactive). For O=C(Nc1cc(Br)ccc1F)c1nc[nH]c1C(=O)NCc1ccccc1, the max response, negative = inhibition was -14.4% (inactive). Cc1cccc(C)c1OCCN1CCOCC1 was tested, and the max response, negative = inhibition was 21.2% (inactive). In the case of Cc1ccc(F)c(S(=O)(=O)NC(=O)C2(C)CCN2C(=O)CCc2cccs2)c1 (stereo not drawn), the max response, negative = inhibition is reported as -4.74% (inactive). With COc1cc(C(O)c2nc(-c3cnn(C)c3)cs2)ccc1F (stereo not drawn) the max response, negative = inhibition was -2.22% (inactive). With COc1ccc(S(=O)(=O)N2CCC(C(=O)NCCC(=O)Nc3ccccc3OC)CC2)cc1 the max response, negative = inhibition was 23.8% (inactive). With O=C(/C=C/Sc1ncn[nH]1)c1ccc(Cl)cc1 the max response, negative = inhibition was -50.9% (active). Cc1ccc2cccc([N+](=O)[O-])c2n1 was tested, and the max response, negative = inhibition was 0% (inactive). COc1cc(CN2CC(C)CC(C)C2)cc([N+](=O)[O-])c1O (stereo not drawn) was tested, and the max response, negative = inhibition was 17.6% (inactive). CC(C)CCNC(=O)c1[nH]c(C(F)(F)F)nc1-c1ccccc1 was tested, and the max response, negative = inhibition was 0% (inactive). In the case of CCc1ccccc1OCC(=O)Nc1nnc(C2CC2)s1, the max response, negative = inhibition is reported as -9.37% (inactive). In the case of Cc1ccc(-c2nc(CSCC(=O)NC3CCN(Cc4ccccc4)CC3)c(C)o2)cc1, the max response, negative = inhibition is reported as -76.3% (active). In the case of CN(CC(=O)NC1CCN(Cc2ccccc2)CC1)S(=O)(=O)c1ccc(Cl)s1, the max response, negative = inhibition is reported as -58.6% (active). With CC(C)NC(=O)N1Cc2cc(C(=O)NCC(F)(F)F)nc(-c3cccc(-c4cc5ccccc5o4)c3)c2[C@@H]1CCO the max response, negative = inhibition was 18.7% (inactive). In the case of CC1CN(C(=O)CCC(=O)NC2CCN(Cc3ccccc3)CC2)c2ccccc2O1 (stereo not drawn), the max response, negative = inhibition is reported as -13.6% (inactive). For CCC(C(=O)Nc1ccc2c(c1)OCCO2)c1ccccc1 (stereo not drawn), the max response, negative = inhibition was -13.2% (inactive). With COc1ccc(-c2csc(Nc3cccc(C)n3)n2)cc1OC the max response, negative = inhibition was 42.5% (inactive). With COc1ccc(S(=O)(=O)N2CCCC2)c(C)c1C the max response, negative = inhibition was -3.98% (inactive). With c1ccc2c(c1)CSc1sccc1C2=C1CCNCC1 the max response, negative = inhibition was -65.7% (active). O=C(CSc1nc2[nH]ncc2c(=O)[nH]1)Nc1ccc(F)cc1 was tested, and the max response, negative = inhibition was 2.63% (inactive). For OCCC1CN(Cc2ccccc2-c2ccco2)CCN1Cc1ccsc1 (stereo not drawn), the max response, negative = inhibition was -16.3% (inactive). For Cc1ccc(/C=N/NC(=O)COc2ccccc2-c2ccccc2)cc1, the max response, negative = inhibition was 25.4% (inactive). With CCN(CC)c1ccc([N+](=O)[O-])cc1C(=O)O the max response, negative = inhibition was 9.06% (inactive). With CC1(C(=O)Nc2cccnc2)Cc2c(-c3ccccc3)ccnc2O1 (stereo not drawn) the max response, negative = inhibition was 25.1% (inactive). With O=C(CCN1CCCCC1)N=Nc1c(O)[nH]c2ccccc12 the max response, negative = inhibition was -96.3% (active).
